± gives the standard deviation. Whole data set: some 5,500 sequences, median “pre-steady-state target cleavage rate” near 0.1, cut for the highest 2% near 0.64. Shown is part of a subset that was picked to be rich in the highest values.
These sequences were tested on MIWI (PIWIL1) piRISC loaded with piRNA #2 (30 nt) (assay: pre-steady-state target cleavage rate (min^-1); MIWI and MILI are mouse PIWI proteins and EfPiwi is from a freshwater sponge; tags in brackets are library labels; higher = faster piRNA-guided slicing of the target). Details: guide: piRNA #2 5'p-UUAGGUAACCCAGUAGAUCCAGAGGAAUUC; auxiliary factor: 500 nM mouse GTSF1.
How it was run: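 The pre-steady-state cleavage rate was obtained by Cleave-'n-Seq with a burst-and-steady-state fit. A transcribed, DNA-blocked target RNA library (0.1 nM) was mixed with 1 nM active affinity-purified piRISC carrying one synthetic guide, with or without 500 nM GTSF1 partner protein, in HEPES–potassium acetate buffer at 33 °C for 0–8 or 0–960 min. Uncleaved targets were sequenced and normalised to depth and to weakly complementary targets, with three trials pooled and k3 capped at 0.0001 min^-1.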

Sequence | pre-steady-state target cleavage rate
CUAUUCCUCUGGAACUACUGGGUUUCCUAA | 0.337 ± 0.12
CUUUUCCUCUGGAUCAACUGGGUUUCCUAA | 0.165 ± 0.034
CUUUUCCUCACGAUCUACUGGGUUACCUAA | 0.635 ± 0.051
CAAUUCCUCUGGAACUACUGGGUUUCCUAA | 0.348 ± 0.1
GAAUUCCUCUGGAACUACUGGGUUACCAAA | 0.233 ± 0.056
CUUAACCUCUGGAUCUACUGUGUUACCUAA | 0.597 ± 0.045
GAUUUCCUCUGGAUCUACUGGGUUACCUAA | 0.183 ± 0.042
CUUAAGGAGAGGAUCUACUGGGUUACCUCA | 0.012 ± 0.0055
CUAUUCCACUGGAUCUACUGGGUUAGCUAA | 0.16 ± 0.04
CUUUACCUCUGGAUCUACUCGGUUACCUAA | 0.0688 ± 0.0087
GAAUUCCUCUCGAUCUACUGCGUUACCUAA | 0.691 ± 0.063
CUUAAGGACUGGAUCUACUGGGUUACCGUAA | 0.0402 ± 0.032
CUUAAGCUCAGGAUCUACAGGGUUACCUAA | 0.081 ± 0.014
CGAUUCCUCUGGAUCUACUGGGUUACCUAA | 0.329 ± 0.048
GAAUUCCUCUGAUCUACUGGGUUACCUAA | 0.454 ± 0.062
CUUUUCCUCUGGUUCUACUGGGUUUCCUAA | 0.522 ± 0.19
GAAUUCCUCUCCAUCUACUGGGUUACCUAA | 0.706 ± 0.051
CAAUUCCUCUGGAUGUACUGGGUUACCUAA | 0.578 ± 0.054
CAAUUCCUCUCGAUCUACUGGGUUACGUAA | 0.885 ± 0.061
GAAUUGCUCUGGAUCUACUGGCUUACCUAA | 0.0382 ± 0.014
CAAUUCCUCACCAUCUACUGGGUUACCUAA | 0.573 ± 0.069

Sequence | pre-steady-state target cleavage rate
CUUAUGCUCUGGAUCUACUGGGUUACCUAA | 0.124 ± 0.02
CAAUACCUCUGGAUCUACUGGGUUACGUAA | 0.567 ± 0.059
CUUAACCUCUCGAUGUACUGGGUUACCUAA | 0.421 ± 0.029
GAAUUCCUCUGGAUCUACUGGGUUAGCCUAA | 0.299 ± 0.036
CUUAAGGUCUGGAUCUACUGCGUUUCCUAA | 0.0557 ± 0.014
GAAUUCCUCUGGAUCUACUGGGUUACCUGAA | 0.735 ± 0.26
CUAUUCCUCUGGAUGUACUGGGUUACCUAA | 0.533 ± 0.041
GAAUUCCUCUGGAUCUAGUGGGUUUCCUAA | 0.108 ± 0.019
CUUUUCCUCUCGAUCUACUGGGUUACCAAA | 0.64 ± 0.048
CAAUUCCUGUGGAUCUACUGGGUUACGUAA | 0.428 ± 0.075
GAAUUCCUCUGGAUCUACUGGCAUACCUAA | 0.00471 ± 0.003
CAAUUCCUCUUGGAUCUACUGGGUUACCUAA | 0.358 ± 0.046
GAAUUCCUCUGGAUCUACUGAGGUUACCUAA | 0.00556 ± 0.0037
CAUUUCCUCUGGAUCUACUGGGUUACCUAA | 0.541 ± 0.059
CUAUUCCUCUGGAUCUACUGGGUUACCAUA | 0.413 ± 0.054
CUUUUCCUCUCGAUCUACUGGCUUACCUAA | 0.201 ± 0.016
GAAUUCCUCUGGAACUACUGGGUUUCCUAA | 0.646 ± 0.21
CUUAUCCUCUGGAUCAUCUGGGUUACCUAA | 0.246 ± 0.028
CUAUUCCUCUGCAUCUACUGCGUUACCUAA | 0.654 ± 0.047
CAAUUCCUCAGGAUCUACUGGGUUACGUAA | 0.594 ± 0.058
CAAUUCCUCUGGAUCUACUGGUUACCUAA | 0.19 ± 0.046

Sequence | pre-steady-state target cleavage rate
CUUAAGGUCUGGAACUACUGGCUUACCUAA | 0.027 ± 0.022
CUUAACCUCUGAAUCUACUGGGUUACCUAA | 0.158 ± 0.019
CUUAUCCUCUGGAUCUACUGUGUUACCUAA | 0.722 ± 0.074
GAAUUCCUCUGGUUCUACUGGGUUUCCUAA | 0.923 ± 0.3
CUUAACCUCUGGAACUACUGGGUUAGCUAA | 0.103 ± 0.016
CAAUUCCUCUCGAUCUACUGGGUUACCUUA | 0.69 ± 0.056
CUAUUCCUGUGGAUCUACUGGGUUACGUAA | 0.47 ± 0.052
GUAUUCCUCUGGAUCUACUGGGUUACGUAA | 0.377 ± 0.057
GAUUUCCUCUCGAUCUACUGGGUUACCUAA | 0.66 ± 0.067
CUUAAGCAGAGGAUCUACUGGGUUACCUAA | 0.0315 ± 0.0087
GAAUUCCUCUCGAUCUACUGGGUUUCCUAA | 0.524 ± 0.06
CUUAACCUCUGGAUCUACUGGGUAUGCUAA | 0.0233 ± 0.0061
CUUUUCCACUCGAUCUACUGGGUUACCUAA | 0.547 ± 0.033
CUUAACCUCUCGAUCUACUGGGUUACGUAA | 0.551 ± 0.037
GAAUACCUCUGGAUGUACUGGGUUACCUAA | 0.251 ± 0.044
GAAUUCCUCUUGAUCUACUGGGUUACCUAA | 0.74 ± 0.037
CUUAACCUCUCGAUCUACUGGGUUACCUUA | 0.373 ± 0.034
CUAUUCCUCUGGAUCUACUGGGUUACGUUA | 0.401 ± 0.055
CUUAACCUCUGGAUCUACUGGUUACCUAA | 0.0564 ± 0.012
CUUUUCCUCUCGAUCUACUGCGUUACCUAA | 0.845 ± 0.072
CAAUUCCUCAGCAUCUACUGGGUUACCUAA | 0.437 ± 0.044

Sequence | pre-steady-state target cleavage rate
CUUAUCCUGUGGAUCUACUGGGUUACCUAA | 0.443 ± 0.056
CUUAAGGAGAGGUUCUACUGGGUUUCCUAA | 0.00421 ± 0.0042
CUUUUCCUCUGGAUCUACUGCGUUAGCUAA | 0.142 ± 0.048
CUUAAGCUCUGCAUCUACUGGGUUAGCUAA | 0.182 ± 0.027
CAAUUCCUCUGGAAGUACUGGGUUACCUAA | 0.651 ± 0.044
CUUAUCCUGUGGAUCUACUGGGUUACCAAA | 0.166 ± 0.038
CUUAUCCAUCUGGAUCUACUGGGUUACCUAA | 0.508 ± 0.051
GAAUUCCUCUGGAUCUACUGGGUGACCUAA | 0.244 ± 0.038
CUUAAGCUCCUGGAUCUACUGGGUUACCUAA | 0.181 ± 0.021
CUAUUCCUCAGGAUCUACUGCGUUACCUAA | 0.561 ± 0.069
CAAUUCCUCUGGUUCUACUGGGAUACCUAA | 0.145 ± 0.038
CUUAUCCUCUGGAUCUACUGGGUUACCAUA | 0.497 ± 0.069
GAAUUCCUCUAGAUCUACUGGGUUACCUAA | 0.731 ± 0.05
CUUUUCCUCUGGAUCUACUGGGUUACCAUA | 0.437 ± 0.048
CUUAAGGUGACGAUCUACUGGGUUACCUAA | 0.0052 ± 0.0036
GAAUUCCUCUGGCAUCUACUGGGUUACCUAA | 0.667 ± 0.17
CUUAUCCUCUGGAUCUACUGGGUUACGUUA | 0.469 ± 0.07
CUUAAGGAGUGGAUCUACUGGGUUACCGAA | 0.0437 ± 0.018
